# PubChem BioAssay (EPA / NIEHS)
# Results filed as inconclusive are left out. Active and inactive are the calls of the source. The calls were made as follows: active = hit-call score of the fitted dose curve at least 0.9, where 1 is the maximum; inconclusive = response in the unintended direction; inactive = score below 0.9.
# Key:
# [1] = molecular target: human Opioid Receptor Mu (Opiate Mu), OPRM1 (gene 4988) (UniProt P35372); assay: NVS_GPCR_hOpiate_mu: NovaScreen (NVS) G Protein-Coupled Receptor Assay for human Opioid Receptor Mu (Opiate Mu) (AID 2283290);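 also: hits lower bound tracer signal versus DMSO meaning displacement of the ligand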
# Sequence of human Opioid Receptor Mu (Opiate Mu), OPRM1 (gene 4988) (P35372 whole entry, looked up): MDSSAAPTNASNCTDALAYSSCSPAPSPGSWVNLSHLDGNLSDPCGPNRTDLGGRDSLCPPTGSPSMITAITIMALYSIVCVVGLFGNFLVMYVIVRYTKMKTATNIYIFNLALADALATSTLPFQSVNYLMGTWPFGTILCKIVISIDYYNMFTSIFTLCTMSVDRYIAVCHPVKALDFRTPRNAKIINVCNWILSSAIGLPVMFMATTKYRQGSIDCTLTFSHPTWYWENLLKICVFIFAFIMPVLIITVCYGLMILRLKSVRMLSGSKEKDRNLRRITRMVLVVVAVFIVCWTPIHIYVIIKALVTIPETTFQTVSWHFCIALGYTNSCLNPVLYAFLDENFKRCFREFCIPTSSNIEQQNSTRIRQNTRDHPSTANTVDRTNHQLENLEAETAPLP
# Procedure, shortened: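 Radioligand displacement binding on membranes from CHO cells expressing the receptor, 2.5 h after dosing, filter-based scintillation counting; loss of signal vs DMSO baseline. Screened in duplicate at 25 uM, actives then run in concentration series.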
# [2] = system: rat Adrenergic, Alpha 1B Receptor (Adra1B), gene 24173; assay: NVS_GPCR_rAdra1B: NovaScreen (NVS) G Protein-Coupled Receptor Assay for rat Adrenergic, Alpha 1B Receptor (Adra1B) (AID 2283297)
# Procedure, shortened: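 Rat liver membranes, radioligand displacement with filter-based scintillation detection, 1 h incubation. Primary screen in duplicate at 25 uM; actives retested in concentration series; activity relative to DMSO.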
# [3] = molecular target: guinea pig Serotonin, 5-Hydroxytryptamine Receptor 4 (5HT4), HTR4 (gene 100135548) (UniProt O70528); assay: NVS_GPCR_g5HT4: NovaScreen (NVS) G Protein-Coupled Receptor Assay for guinea pig Serotonin, 5-Hydroxytryptamine Receptor 4 (5HT4) (AID 2283294)
# Sequence of guinea pig Serotonin, 5-Hydroxytryptamine Receptor 4 (5HT4), HTR4 (gene 100135548) (O70528 whole entry, looked up): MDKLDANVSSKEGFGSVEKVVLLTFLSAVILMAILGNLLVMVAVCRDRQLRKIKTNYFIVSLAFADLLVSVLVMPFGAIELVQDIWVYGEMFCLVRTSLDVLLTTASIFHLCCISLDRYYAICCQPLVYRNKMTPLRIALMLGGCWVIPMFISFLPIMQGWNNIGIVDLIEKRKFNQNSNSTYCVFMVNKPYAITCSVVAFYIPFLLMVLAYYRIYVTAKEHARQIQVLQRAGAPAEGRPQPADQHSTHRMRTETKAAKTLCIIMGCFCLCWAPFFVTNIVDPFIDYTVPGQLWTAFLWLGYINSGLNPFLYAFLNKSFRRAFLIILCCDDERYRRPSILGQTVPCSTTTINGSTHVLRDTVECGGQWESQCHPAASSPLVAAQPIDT
# Procedure, shortened: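 Guinea pig striatal membranes; radioligand competitive displacement, filtration and scintillation counting after 1 h. Primary screen in duplicate at 25 uM; actives then tested in concentration series; loss of binding signal fitted relative to DMSO.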
# [4] = molecular target: rat Adrenergic Receptor, Alpha 2 (Adra2), Non-selective Binding, Adra2a (gene 25083) (UniProt P22909); assay: NVS_GPCR_rAdra2_NonSelective: NovaScreen (NVS) G Protein-Coupled Receptor Assay for rat Adrenergic Receptor, Alpha 2 (Adra2), Non-selective Binding (AID 2283299)
# Sequence of rat Adrenergic Receptor, Alpha 2 (Adra2), Non-selective Binding, Adra2a (gene 25083) (P22909 whole entry, looked up): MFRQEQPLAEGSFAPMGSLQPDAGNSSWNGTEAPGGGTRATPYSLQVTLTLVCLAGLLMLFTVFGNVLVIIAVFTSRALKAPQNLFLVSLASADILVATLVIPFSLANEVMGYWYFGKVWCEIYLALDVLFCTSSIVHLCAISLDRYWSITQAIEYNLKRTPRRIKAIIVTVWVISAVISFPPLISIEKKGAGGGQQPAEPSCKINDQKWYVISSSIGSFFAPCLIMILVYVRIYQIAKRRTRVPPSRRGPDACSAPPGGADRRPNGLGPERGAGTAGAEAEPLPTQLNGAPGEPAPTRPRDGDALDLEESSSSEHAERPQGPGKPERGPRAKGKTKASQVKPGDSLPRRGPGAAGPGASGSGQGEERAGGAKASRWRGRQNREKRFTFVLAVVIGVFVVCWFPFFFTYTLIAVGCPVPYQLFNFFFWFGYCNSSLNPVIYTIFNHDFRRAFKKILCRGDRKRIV
# Procedure, shortened: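 Rat cortical membranes, radioligand competitive displacement read by filter-based scintillation counting 1.25 hours after dosing. Primary screen in duplicate at 25 uM; actives followed up in concentration series.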
# [5] = molecular target: rat Histamine Receptor (H3), Hrh3 (gene 85268) (UniProt Q9QYN8); assay: NVS_GPCR_rH3: NovaScreen (NVS) G Protein-Coupled Receptor Assay for rat Histamine Receptor (H3) (AID 2283303)
# Sequence of rat Histamine Receptor (H3), Hrh3 (gene 85268) (Q9QYN8 whole entry, looked up): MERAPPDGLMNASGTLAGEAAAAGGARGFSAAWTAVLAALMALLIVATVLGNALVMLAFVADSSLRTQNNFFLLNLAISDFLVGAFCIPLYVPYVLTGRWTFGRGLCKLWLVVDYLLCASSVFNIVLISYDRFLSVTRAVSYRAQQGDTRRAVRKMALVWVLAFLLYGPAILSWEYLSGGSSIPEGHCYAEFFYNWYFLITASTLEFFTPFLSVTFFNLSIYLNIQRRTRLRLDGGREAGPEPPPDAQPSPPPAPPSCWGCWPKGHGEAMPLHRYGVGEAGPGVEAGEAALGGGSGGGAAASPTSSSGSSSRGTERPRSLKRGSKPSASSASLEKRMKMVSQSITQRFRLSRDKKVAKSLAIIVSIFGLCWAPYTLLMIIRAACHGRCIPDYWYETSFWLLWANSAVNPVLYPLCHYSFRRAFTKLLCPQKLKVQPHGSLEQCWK
# Procedure, shortened: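 Rat forebrain membranes incubated 1 h with compound; radioligand displacement measured by filter-based scintillation counting. Single-concentration duplicates at 25 µM, then concentration-response up to 50 µM, relative to DMSO.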
# Adra2b (gene 24174) = Adra2b (gene 24174) (UniProt P19328); assay: NVS_GPCR_rmAdra2B: NovaScreen (NVS) G Protein-Coupled Receptor Assay for hybird cells Adrenergic, Alpha 2B Receptor (Adra2B) (AID 2283306)
# Sequence of Adra2b (gene 24174) (P19328 whole entry, looked up): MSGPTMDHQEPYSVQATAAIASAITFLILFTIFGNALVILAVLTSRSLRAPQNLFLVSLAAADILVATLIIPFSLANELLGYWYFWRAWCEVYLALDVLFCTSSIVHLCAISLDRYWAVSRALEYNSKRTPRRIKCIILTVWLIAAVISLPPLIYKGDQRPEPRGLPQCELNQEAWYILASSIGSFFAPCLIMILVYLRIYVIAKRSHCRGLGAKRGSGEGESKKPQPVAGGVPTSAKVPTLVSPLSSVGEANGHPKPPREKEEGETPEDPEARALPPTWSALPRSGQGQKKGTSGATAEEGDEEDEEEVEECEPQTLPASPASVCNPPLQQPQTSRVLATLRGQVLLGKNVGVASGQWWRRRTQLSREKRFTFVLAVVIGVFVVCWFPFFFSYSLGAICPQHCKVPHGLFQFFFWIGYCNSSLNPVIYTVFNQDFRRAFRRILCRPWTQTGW
# Procedure, shortened: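 Radioligand filter-binding assay on membrane proteins from neuroglioma/blastoma hybrid cells (rodent), 1 h after dosing; scintillation counting, loss of signal vs DMSO. Primary screen in duplicate at 25 uM, actives then run in concentration series.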
# [6] = molecular target: rat Neurokinin-1 Receptor (NK1), Tacr1 (gene 24807) (UniProt P14600); assay: NVS_GPCR_rNK1: NovaScreen (NVS) G Protein-Coupled Receptor Assay for rat Neurokinin-1 Receptor (NK1) (AID 2283309)
# Sequence of rat Neurokinin-1 Receptor (NK1), Tacr1 (gene 24807) (P14600 whole entry, looked up): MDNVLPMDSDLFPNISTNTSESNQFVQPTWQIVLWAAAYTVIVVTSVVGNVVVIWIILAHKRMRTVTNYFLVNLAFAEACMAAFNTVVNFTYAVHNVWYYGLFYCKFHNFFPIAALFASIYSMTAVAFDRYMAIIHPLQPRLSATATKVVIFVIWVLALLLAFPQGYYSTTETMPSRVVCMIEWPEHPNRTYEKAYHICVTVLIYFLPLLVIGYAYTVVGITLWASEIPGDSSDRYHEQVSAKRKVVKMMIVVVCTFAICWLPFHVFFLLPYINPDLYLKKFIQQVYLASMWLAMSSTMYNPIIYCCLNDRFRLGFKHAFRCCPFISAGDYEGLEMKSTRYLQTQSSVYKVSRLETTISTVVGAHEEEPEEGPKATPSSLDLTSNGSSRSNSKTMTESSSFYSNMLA
# Procedure, shortened: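 Rat submaxillary gland membranes; radioligand displacement read by filter-based scintillation counting after 1 h. Primary screen in duplicate at 25 uM; actives retested in concentration series; loss of binding fitted versus DMSO.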
# [7] = molecular target: rat Opioid Receptor, Non-selective Sodium (Na+) Binding, Oprm1 (gene 25601) (UniProt P33535); assay: NVS_GPCR_rOpiate_NonSelectiveNa: NovaScreen (NVS) G Protein-Coupled Receptor Assay for rat Opioid Receptor, Non-selective Sodium (Na+) Binding (AID 2283311)
# Sequence of rat Opioid Receptor, Non-selective Sodium (Na+) Binding, Oprm1 (gene 25601) (P33535 whole entry, looked up): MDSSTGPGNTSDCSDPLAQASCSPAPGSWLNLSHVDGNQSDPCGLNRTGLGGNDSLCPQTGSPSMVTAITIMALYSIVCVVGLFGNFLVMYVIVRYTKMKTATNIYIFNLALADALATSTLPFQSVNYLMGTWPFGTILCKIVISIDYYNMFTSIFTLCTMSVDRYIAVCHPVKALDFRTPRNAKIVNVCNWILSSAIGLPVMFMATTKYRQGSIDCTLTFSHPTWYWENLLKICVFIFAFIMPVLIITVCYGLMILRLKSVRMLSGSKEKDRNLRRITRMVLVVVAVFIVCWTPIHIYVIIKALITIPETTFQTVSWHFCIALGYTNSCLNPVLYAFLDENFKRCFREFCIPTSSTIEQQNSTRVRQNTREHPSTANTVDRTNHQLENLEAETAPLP
# Procedure, shortened: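 Rat forebrain membranes, radioligand displacement with filter scintillation counting, 1.5 h incubation. Screened in duplicate at 25 µM; hits then run in concentration-response up to 50 µM; loss of binding fitted versus DMSO.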
# [8] = molecular target: rat Adrenergic Receptor, Beta (Adrb), Non-selective Binding, Adrb1 (gene 24925) (UniProt P18090); assay: NVS_GPCR_rAdrb_NonSelective: NovaScreen (NVS) G Protein-Coupled Receptor Assay for rat Adrenergic Receptor, Beta (Adrb), Non-selective Binding (AID 2283298)
# Sequence of rat Adrenergic Receptor, Beta (Adrb), Non-selective Binding, Adrb1 (gene 24925) (P18090 whole entry, looked up): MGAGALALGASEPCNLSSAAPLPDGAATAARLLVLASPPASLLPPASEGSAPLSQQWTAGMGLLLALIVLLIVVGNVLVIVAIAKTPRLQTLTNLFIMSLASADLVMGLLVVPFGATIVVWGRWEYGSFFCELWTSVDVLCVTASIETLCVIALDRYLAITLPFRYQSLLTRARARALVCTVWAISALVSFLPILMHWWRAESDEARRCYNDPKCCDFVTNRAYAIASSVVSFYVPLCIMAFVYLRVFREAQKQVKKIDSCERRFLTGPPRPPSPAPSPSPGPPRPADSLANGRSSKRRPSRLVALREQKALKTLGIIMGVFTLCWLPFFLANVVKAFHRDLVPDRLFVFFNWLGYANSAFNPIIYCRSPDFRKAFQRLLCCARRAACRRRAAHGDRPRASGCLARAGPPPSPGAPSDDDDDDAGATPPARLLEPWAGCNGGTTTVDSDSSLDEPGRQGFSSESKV
# Procedure, shortened: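 Non-selective beta-adrenergic radioligand binding in rat cortical membranes, 1 h incubation, filter-based scintillation read-out. Primary screen 25 uM in duplicate; hits retested in concentration-response up to 50 uM, DMSO baseline.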
# [9] = molecular target: rat Gamma-Aminobutyric Acid Type B Receptor (GABBR), Gabbr1 (gene 81657) (UniProt Q9Z0U4); assay: NVS_GPCR_rGABBR: NovaScreen (NVS) G Protein-Coupled Receptor Assay for rat Gamma-Aminobutyric Acid Type B Receptor (GABBR) (AID 2283301)
# Procedure, shortened: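 Radioligand displacement on rat cortical membranes, 1 h, filter-based scintillation counting. Primary screen at 25 uM in duplicate; compounds passing threshold re-tested in concentration-response up to 50 uM; loss of binding fitted against DMSO.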
# [10] = molecular target: rat Glutamate Metabotropic Receptor 5 (MGluR5), Grm5 (gene 24418) (UniProt P31424); assay: NVS_GPCR_rmMGluR5: NovaScreen (NVS) G Protein-Coupled Receptor Assay for rat Glutamate Metabotropic Receptor 5 (MGluR5) (AID 2283307)
# Procedure, shortened: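 Rat whole-brain membrane preparation; filter-based radioligand binding read by scintillation counting, 1.5 h after dosing. Single-point screen at 25 uM in duplicate; hits over threshold (e.g. 30% inhibition) retested in concentration-response up to 50 uM; loss of signal vs DMSO.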
# [11] = molecular target: Metabotropic glutamate receptor 1 (Rattus norvegicus) (UniProt P23385); assay: NVS_GPCR_rmMGluR1: NovaScreen (NVS) G Protein-Coupled Receptor Assay for rat Glutamate Metabotropic Receptor 1 (MGluR1) (AID 2283305)
# Procedure, shortened: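 Rat cerebellum membrane preparation, radioligand displacement binding read by filter-based scintillation counting 1 hour after dosing. Initial duplicate single-point screen at 25 uM, then concentration-response up to 50 uM; loss of signal versus DMSO baseline scored.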
# [12] = molecular target: rat Neurokinin-3 Receptor (NK3), Tacr3 (gene 24808) (UniProt P16177); assay: NVS_GPCR_rNK3: NovaScreen (NVS) G Protein-Coupled Receptor Assay for rat Neurokinin-3 Receptor (NK3) (AID 2283310)
# Procedure, shortened: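 Rat cortical membranes; radioligand binding with filtration and scintillation counting, 2 h after dosing. Primary screen in duplicate at 25 uM, then concentration-response up to 50 uM; loss of binding signal relative to DMSO.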
# [13] = molecular target: rat Adrenergic, Alpha 1A Receptor (Adra1A), Adra1a (gene 29412) (UniProt P43140); assay: NVS_GPCR_rAdra1A: NovaScreen (NVS) G Protein-Coupled Receptor Assay for rat Adrenergic, Alpha 1A Receptor (Adra1A) (AID 2283296)
# Sequence of rat Adrenergic, Alpha 1A Receptor (Adra1A), Adra1a (gene 29412) (P43140 whole entry, looked up): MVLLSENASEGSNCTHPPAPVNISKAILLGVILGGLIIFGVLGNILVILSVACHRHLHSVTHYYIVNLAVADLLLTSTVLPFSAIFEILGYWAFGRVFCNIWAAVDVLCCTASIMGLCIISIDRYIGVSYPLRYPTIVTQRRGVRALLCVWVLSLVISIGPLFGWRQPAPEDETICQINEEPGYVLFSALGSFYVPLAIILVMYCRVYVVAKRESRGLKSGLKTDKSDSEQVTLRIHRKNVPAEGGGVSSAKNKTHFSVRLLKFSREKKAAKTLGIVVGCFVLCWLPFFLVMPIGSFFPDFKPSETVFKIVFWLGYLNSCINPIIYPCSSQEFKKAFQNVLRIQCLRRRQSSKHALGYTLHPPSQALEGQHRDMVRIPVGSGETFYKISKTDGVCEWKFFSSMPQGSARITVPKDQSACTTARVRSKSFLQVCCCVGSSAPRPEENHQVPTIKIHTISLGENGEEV
# Procedure, shortened: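 Rat cortical membranes pretreated with chlorethyl clonidine; competitive radioligand displacement, 1 h. Filter-based scintillation counting. Primary screen in duplicate at 25 uM, actives followed in concentration series.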
# [14] = molecular target: rat Somatostatin Receptor (SST), Sstr1 (gene 25033) (UniProt P28646); assay: NVS_GPCR_rSST: NovaScreen (NVS) G Protein-Coupled Receptor Assay for rat Somatostatin Receptor (SST) (AID 2283314)
# Procedure, shortened: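 Rat forebrain membranes; radioligand displacement read by filter-based scintillation counting 1 h after dosing. Primary screen in duplicate at 25 uM. Actives (e.g., 30% inhibition) were rerun as concentration-response to 50 uM max and fitted against DMSO.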
# [15] = system: 5-hydroxytryptamine receptor 2C (pig); assay: NVS_GPCR_p5HT2C: NovaScreen (NVS) G Protein-Coupled Receptor Assay for pig Serotonin, 5-Hydroxytryptamine Receptor 2C (5HT2C) (AID 2283288)
# Procedure, shortened: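 Pig choroid plexus membranes; radioligand competitive binding, filter-based scintillation counting, read 1 h after dosing. Primary screen in duplicate at 25 uM; actives then run as concentration series; loss of signal versus DMSO baseline.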
# [16] = molecular target: rat Adrenergic, Alpha 1, Non-selective Receptor (Adra1), Adra1a (gene 29412) (UniProt P43140); assay: NVS_GPCR_rAdra1_NonSelective: NovaScreen (NVS) G Protein-Coupled Receptor Assay for rat Adrenergic, Alpha 1, Non-selective Receptor (Adra1) (AID 2283289)
# Sequence of rat Adrenergic, Alpha 1, Non-selective Receptor (Adra1), Adra1a (gene 29412) (P43140 whole entry, looked up): as above
# Procedure, shortened: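 Rat forebrain membranes; radioligand displacement read by filter-based scintillation counting 1 h after dosing. Primary screen in duplicate at 25 uM; hits (e.g. ≥30% inhibition) rerun as concentration–response to 50 uM max. Fitted versus DMSO.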
# [17] = molecular target: rat Serotonin, 5-Hydroxytryptamine Receptor (5HT), Non-Selective Binding, Htr1a (gene 24473) (UniProt P19327); assay: NVS_GPCR_r5HT_NonSelective: NovaScreen (NVS) G Protein-Coupled Receptor Assay for rat Serotonin, 5-Hydroxytryptamine Receptor (5HT), Non-Selective Binding (AID 2283295)
# Sequence of rat Serotonin, 5-Hydroxytryptamine Receptor (5HT), Non-Selective Binding, Htr1a (gene 24473) (P19327 whole entry, looked up): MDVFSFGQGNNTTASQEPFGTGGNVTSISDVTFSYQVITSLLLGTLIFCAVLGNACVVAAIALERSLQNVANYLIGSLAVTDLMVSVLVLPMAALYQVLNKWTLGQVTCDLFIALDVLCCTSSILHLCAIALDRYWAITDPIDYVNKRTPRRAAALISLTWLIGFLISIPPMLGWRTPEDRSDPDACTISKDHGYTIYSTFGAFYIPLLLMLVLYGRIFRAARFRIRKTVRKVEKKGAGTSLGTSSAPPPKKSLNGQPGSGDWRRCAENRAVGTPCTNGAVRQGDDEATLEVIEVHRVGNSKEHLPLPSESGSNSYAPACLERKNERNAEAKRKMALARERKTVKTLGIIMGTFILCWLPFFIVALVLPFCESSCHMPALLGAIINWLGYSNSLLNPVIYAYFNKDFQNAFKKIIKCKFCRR
# Procedure, shortened: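 Radioligand displacement on rat cortical membranes, 1 h incubation, filter-based scintillation counting. Primary duplicates at 25 uM, actives retested in concentration series; loss of signal fitted against DMSO as baseline.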
compound,measurement,setting,value
CCCCCCCCCCCCCCCCOS(=O)(=O)O,AC50,[1],4.11 µM (active)
same,AC50,[2],12.5 µM (active)
Cc1nccn1-c1ccc(Sc2cccc(C3(C(N)=O)CCOCC3)c2)cc1,outcome,[3],inactive
same,AC50,[4],11.1 µM (active)
same,AC50,[5],25 µM (active)
same,AC50,Adra2b (gene 24174),8.46 µM (active)
same,AC50,[6],25 µM (active)
same,outcome,[7],inactive
OCCOCCOCCO,outcome,[8],inactive
O=C(O)c1ccc2c(c1)nc(C(=O)NC1CCN(C3CC3)CC1)n2Cc1cc(-c2ccc(Cl)s2)on1,AC50,[4],3.26 µM (active)
same,AC50,Adra2b (gene 24174),0.395 µM (active)
CCN(CC)C(=S)SSC(=S)N(CC)CC,outcome,[1],inactive
same,AC50,[3],19 µM (active)
same,outcome,[2],inactive
same,AC50,[5],16.2 µM (active)
same,outcome,[7],inactive
O=C(O)c1cccc(C[C@@H]2COc3ccc(OCc4nc5cc(F)ccc5s4)cc3[C@@H]2O)c1,outcome,[3],inactive
NC(=O)N1c2ccccc2C=Cc2ccccc21,outcome,[9],inactive
CC[C@H](C)C(=O)O[C@H]1C[C@H](O)C=C2C=C[C@H](C)[C@H](CC[C@@H](O)C[C@@H](O)CC(=O)O)[C@H]21,outcome,[10],inactive
C[C@@H](Oc1ccc(CNC(=O)c2cccnc2Oc2ccc3c(c2)OCO3)c(F)c1)C(=O)O,outcome,[3],inactive
CCCCN1C(=O)[C@@H]([C@H](O)C2CCCCC2)NC(=O)C12CCN(Cc1ccc(Oc3ccc(C(=O)O)cc3)cc1)CC2,AC50,[11],9.81 µM (active)
same,outcome,[12],inactive
CCCCCCCC1CCC(=O)O1 (centres undefined),outcome,[13],inactive
same,outcome,[8],inactive
same,outcome,[14],inactive
COCc1nnc(-c2ccc[n+]([O-])c2)n1-c1c(Cl)c(Cl)cc2[nH]c(=O)c(=O)[nH]c12,outcome,[15],inactive
CCCOc1ccc(S(=O)(=O)N2CCN(CC)CC2)cc1-c1nc2c(CC)n(Cc3ccccn3)nc2c(=O)[nH]1,AC50,[16],0.402 µM (active)
same,AC50,[6],12.6 µM (active)
CCn1nc(C)c2c1C(=O)NCC(c1ccc(O)cc1)=N2,outcome,[15],inactive
same,outcome,[1],inactive
same,outcome,[17],inactive
same,outcome,[13],inactive
same,outcome,[8],inactive
same,outcome,[4],inactive
same,outcome,[6],inactive
same,outcome,[12],inactive
CCCC(CCC)C(=O)O,outcome,[9],inactive
Cc1ncc([C@@H](CCCCCCc2ccc3c(n2)NCCC3)CC(=O)O)cn1,outcome,[17],inactive
S=P(N1CC1)(N1CC1)N1CC1,outcome,[4],inactive
COc1cc(C(C)C)c2c(c1)S(=O)(=O)N(COc1cc(=O)n3cccc(OCCN4CCCCC4)c3n1)C2=O,AC50,[16],3.1 µM (active)
same,outcome,[1],inactive
same,AC50,[3],1.38 µM (active)
same,outcome,[13],inactive
same,AC50,[2],3.17 µM (active)
same,AC50,[4],4.16 µM (active)
same,AC50,Adra2b (gene 24174),2.98 µM (active)
same,AC50,[7],8.62 µM (active)
O=S(=O)(O)c1ccc(N=Nc2c(O)ccc3cc(S(=O)(=O)O)ccc23)cc1,outcome,[16],inactive
same,AC50,[3],35.6 µM (active)
